Compounds with a hit are over-represented: about 2.4% of the library has one in this group of screens.
Pol iota inh: DNA polymerase iota (human) inhibition; Q9UNA4; Pol iota fluorescent replication assay, 10 min; Potency, µM (doses to about 115 µM), for the others: top-dose activity, negative = inhibition, actives largely listed as inhibitors; 1% of 390,000 active; AID 588590; also: potency is read from the fitted curve at half-maximal effect
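Pol iota at 10 nM preincubated 15 min with compounds at room temperature; reaction started with fluorescent substrate, 50 nM final. Fluorescence read kinetically at 0 and 10 min; buffer-only wells as negative control.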
Pol eta inh-1: blocks human DNA polymerase eta activity; Q9Y253; recombinant Pol eta, fluorescent DNA replication assay; Potency, µM (series often up to 114 µM), inactives show at the top dose activity change, negative = inhibition, usual class: inhibitors; 1.2% of 390,000 active; also: potency is read from the fitted curve at half-maximal effect; % is scaled to controls: 0 for no effect and ±100 for the full control effect
Target sequence (Q9Y253 whole entry, looked up): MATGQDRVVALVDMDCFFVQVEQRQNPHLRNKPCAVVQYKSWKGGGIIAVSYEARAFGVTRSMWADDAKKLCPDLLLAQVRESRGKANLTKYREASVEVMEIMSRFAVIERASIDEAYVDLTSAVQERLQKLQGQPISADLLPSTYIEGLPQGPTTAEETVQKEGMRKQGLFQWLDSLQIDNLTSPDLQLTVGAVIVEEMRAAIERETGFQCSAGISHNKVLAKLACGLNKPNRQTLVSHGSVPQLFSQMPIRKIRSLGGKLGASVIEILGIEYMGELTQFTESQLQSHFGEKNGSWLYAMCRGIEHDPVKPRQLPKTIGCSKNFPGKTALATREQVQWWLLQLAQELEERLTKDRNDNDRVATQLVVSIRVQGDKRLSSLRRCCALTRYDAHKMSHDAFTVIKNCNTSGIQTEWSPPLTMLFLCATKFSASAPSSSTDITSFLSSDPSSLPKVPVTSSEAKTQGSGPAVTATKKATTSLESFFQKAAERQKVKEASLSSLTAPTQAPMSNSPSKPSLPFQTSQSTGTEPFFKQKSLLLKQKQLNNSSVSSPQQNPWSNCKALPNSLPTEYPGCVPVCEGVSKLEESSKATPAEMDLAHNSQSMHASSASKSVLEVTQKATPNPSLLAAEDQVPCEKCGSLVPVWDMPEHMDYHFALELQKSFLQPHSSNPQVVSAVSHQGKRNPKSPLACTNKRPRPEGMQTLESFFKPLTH
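Pol eta at 10 nM preincubated with compounds 15 min at room temperature; reaction started with fluorescent substrate (50 nM final) and read kinetically at 0 and 10 min.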
Pol beta inh: DNA polymerase beta (human) inhibition. 1.3% of 340,000 active. Pol beta primer extension/strand displacement, fluorescence kinetic. Potency, µM (titrated, usually from 114 µM), for inactives: at the top dose activity change, negative = inhibition, hits mostly inhibitors. P06746; also: potency is read from the fitted curve at half-maximal effect; % is scaled to controls: 0 for no effect and ±100 for the full control effect
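Preincubation: enzyme (10 nM) with compound, 15 min, RT. Reaction: substrate added to 50 nM final. Reads: 0 and 10 min. Analysis: normalized, Hill fit.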
Pol kappa inh-1: DNA polymerase kappa (human) inhibition; purified Pol kappa, fluorescent DNA synthesis assay, 10 min; Potency, µM (series often up to 107 µM), inactives show at the highest dose activity, negative = inhibition, actives largely listed as inhibitors; 0.53% of 400,000 active; Q9UBT6; also: potency is read from the fitted curve at half-maximal effect; % is scaled to controls: 0 for no effect and ±100 for the full control effect
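Pol kappa 10 nM + cpd, 15 min RT; start w/ substrate 50 nM final; fluorescence kinetic read, 0 and 10 min. Neg ctrl: buffer, no enzyme.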
L3MBTL1 block: blocks human L3MBTL1; Q9Y468; AlphaScreen L3MBTL1–H3K9me1 peptide binding; Potency, µM (top dose mostly 57.1 µM), for inactives: top-dose activity, negative = inhibition, usual class: inhibitors; 0.66% of 230,000 active; also: potency is read from the fitted curve at half-maximal effect; % is scaled to controls: 0 for no effect and ±100 for the full control effect; nearly all actives have a fitted effect of over 60% in size
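AlphaScreen proximity signal between nickel-chelate acceptor and streptavidin donor beads (final 10 ug/mL) reports binding of 50 nM L3MBTL1 to 75 nM biotin-H3 K9me1 peptide; complex incubated with compounds 30 min at room temperature; cefsulodin titration as control.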
GALK confirm: confirmation of human galactokinase (GALK) inhibitors. shares compounds with Pol eta inh-1. purified GALK, Kinase-Glo ATP depletion luminescence. Potency, µM (series often up to 115 µM), without a hit: at the highest dose activity, negative = inhibition, usual class: inhibitors. 70% of 150 active. AID 2015
GALK redox cs: redox cycling activity in phenol red-HRP assay; shares compounds with Pol eta inh-1; Phenol red-HRP H2O2 redox cycling, absorbance 600 nm; Potency, µM (series often up to 115 µM), inactives show at the highest dose activity change, negative = H2O2 signal, hits mostly inhibitors; 40% of 150 active; AID 2035
HEK293 viability: HEK-293 cytotoxicity, GALK inhibitor secondary; shares compounds with Pol eta inh-1; HEK-293 viability, ATP luminescence (CellTiter-Glo), 24/48 h; Potency, µM (titrated, usually from 46.1 µM), inactives show at the top dose activity change, negative = cytotoxicity, usual class: inhibitors; 10% of 170 active; AID 2547; also: potency is read from the fitted curve at half-maximal effect; % is scaled to controls: 0 for no effect and ±100 for the full control effect
Pol kappa inh-2: confirmation of human DNA polymerase kappa inhibitors | shares compounds with Pol eta inh-1 | purified Pol-kappa, fluorescent strand-displacement substrate | Potency, µM, most hits filed as inhibitors | 76% of 920 active | AID 720501; also: potency is read from the fitted curve at half-maximal effect
Pol eta inh-2: Pol eta (human) inhibition, cherry-pick confirmation. shares compounds with Pol eta inh-1. Pol eta primer extension, TAMRA/BHQ fluorescence, 10 min. Potency, µM, actives largely listed as inhibitors. 64% of 2,600 active. AID 720502; also: potency is read from the fitted curve at half-maximal effect
* = called active by the depositor; ? = inconclusive; nt = no result given; [ ] = dose if it differs, or a comment. Calls follow the shape of the dose curve; as a rule, active = well fitted curve in the direction sought with a large enough effect; inconclusive = small, poorly fitted or top-dose-only effect, or another doubt; inactive = no such curve, though single readings can be large; an effect the other way counts as inactive or inconclusive.

SMILES	Pol iota inh	Pol eta inh-1	Pol beta inh	Pol kappa inh-1	L3MBTL1 block	Pol eta inh-2	others
Cc1cc(=O)oc2c(CN3CC(C)OC(C)C3)c(O)c(Cl)cc12 (configuration not stated)	35µM*	20µM*	14µM*	?	?	?	Pol kappa inh-2=?
O=C(COC(=O)CNC(=O)c1ccc([N+](=O)[O-])o1)Nc1ncc(Cl)cc1Cl	?	?	nt	-21%	-96%	?
O=C(O)/C=C/C(=O)c1ccc2c(c1)CCc1ccccc1-2	1.6µM*	35µM*	nt	-15%	-2%	?
Cc1cnc(C(=O)NCC(=O)Nc2ccccc2Br)cn1	18µM*	32µM*	nt	?	?	?	Pol kappa inh-2=?
Cc1cc(C(=O)c2ccccc2)cc(C)c1O	78%	-17%	nt	-1%	nt	nt
COc1ccc2occ(CC(=O)Nc3ccc(S(=O)(=O)Nc4nccc(C)n4)cc3)c2c1	?	79µM*	?	?	nt	?	Pol kappa inh-2=47*
COc1ccc(C2CC(=O)c3cc(-c4nc(-c5ccc(Cl)cc5)c(C)s4)c(=O)[nH]c3C2)cc1 (configuration not stated)	1%	1%	?	-2%	nt	nt
COc1ccc(OC)c(NC(=O)c2c(NCc3cccs3)sc3c2CCCC3)c1	?	-18%	-13%	-17%[60.1 µM]	nt	nt
CC(C)c1ccc(NS(=O)(=O)c2ccc3[nH]cc(C(=O)NCC4CCCO4)c(=O)c3c2)cc1 (configuration not stated)	79µM*	89µM*	32µM*	-22%	nt	?	Pol kappa inh-2=38*
Oc1cccc(/C=N/N2CCCCC2)c1O	?	-1%	?	-20%	nt	nt
Cc1[nH][nH]c(=O)c1C(c1ccc(-c2cccc(Cl)c2)o1)c1c(C)[nH][nH]c1=O	2.8µM*	79µM*	4%	0%	nt	nt	GALK confirm=53µM*;GALK redox cs=6.7µM*;HEK293 viability=-5%
COc1ccc(NC(=O)CN2C(=O)NC3(CCCC3)C2=O)cc1OC	?	-7%	59%	-17%	nt	?
Cc1cc(C=O)cc(C)c1[N+](=O)[O-]	1%	nt	nt	16%	nt	nt
CC1=C(C(=O)N(C)C)CC(CC(=O)NC2CCCCC2)C(=O)N1CCCN1CCCC1=O (configuration not stated)	nt	-4%	nt	nt	nt	nt
CCOc1cc(CNCc2ccccc2)ccc1OCc1ccc(Cl)cc1	-17%	-25%	4%	5%	nt	nt
COc1ccc(N2CCN(C(=O)c3cc4c(s3)CCCCC4)CC2)cc1	-30%	-20%	nt	11%	?	nt
CC1C=CC(C)C(C(=O)O)C1C(=O)O (configuration not stated)	?	2.5µM*	5.6µM*	40µM*	nt	5.4*
O=C(Nc1ncc([N+](=O)[O-])s1)c1cccs1	?	-10%	33%	4%	4%	nt
O=C1N/C(=C/c2ccc(N3CCOCC3)o2)C(=O)N1c1cccc(Cl)c1	?	0%	12%	-5%[60.1 µM]	2%[11.4 µM]	nt
COc1ccc(-n2c(=O)c(-c3cccc(F)c3)nc3cncnc32)cc1	nt	nt	nt	-2%[60.1 µM]	nt	nt
Cc1ccccc1-c1nc(CS(=O)(=O)CC(=O)Nc2cccc(C(F)(F)F)c2)c(C)o1	6%	-17%	?	-23%	nt	nt
CCc1sc(-c2cc3ccccc3oc2=O)nc1-c1ccc(C)cc1	31%	nt	nt	4%	nt	nt
CCOc1ccccc1NC(=O)CCS(=O)(=O)c1ccc(Br)cc1	18µM*	18µM*	10µM*	?	nt	24*
Cc1cccc(NC(=O)CCCCCn2c(=O)[nH]c3ccsc3c2=O)c1	-15%	-3%	-1%	-23%	nt	nt
Cc1cc(/C=C2\SC(=S)NC2=O)c(C)n1-c1ccc(O)cc1	?	50µM*	50µM*	?	-15%	nt	Pol kappa inh-2=?
SMILES	Pol iota inh	Pol eta inh-1	Pol beta inh	Pol kappa inh-1	L3MBTL1 block	Pol eta inh-2	others
COc1cc(Cl)c(C)cc1NC(=O)c1nn(C)c2c1CSc1ccccc1-2	282%	-17%	5%	6%	nt	nt
CCCCC[C@H](O)/C=C/C=C\CCCCCCCC(=O)O	nt	nt	nt	3%[19.4 µM]	nt	nt
CCOc1ccccc1C(=O)Nc1ccc2c(c1)C(=O)NC2=O	120%	3%	-4%	2%	4%	nt
Cc1nn(Cc2noc(C(=O)NCC3CCCO3)n2)c(C)c1Br (configuration not stated)	18%	-20%	8%	10%	nt	nt	GALK confirm=-8%;GALK redox cs=4%;HEK293 viability=-5%
COc1cc(Nc2nc3c(N)cc(C(F)(F)F)cc3nc2-c2ccccc2)cc(OC)c1OC	29%	?	nt	-13%	nt	nt
O=C1NC(=Nc2ccccc2Cl)S/C1=C\c1cccc([N+](=O)[O-])c1O	?	?	?	-31%	nt	?	Pol kappa inh-2=17*
CC1(C)CC(=O)C2=C(C1)c1c(ccc3ccccc13)NC2c1cc([N+](=O)[O-])cc([N+](=O)[O-])c1O (configuration not stated)	?	28µM*	45µM*	-36%	-26%	?	Pol kappa inh-2=47*
COc1ccc(CNC(=O)Cn2ncn3c(cc4ccccc43)c2=O)cc1	50%	-2%	32%	-4%	nt	nt
O=C(NC1(O)C(=O)c2ccccc2C1=O)c1ccccc1	6.3µM*	32µM*	-6%	-17%	?	nt	GALK confirm=24µM*;GALK redox cs=11µM*;HEK293 viability=-1%
COc1cc(C(CC(=O)Nc2ccc(C)c(F)c2)N2Cc3ccccc3C2=O)cc(OC)c1OC (configuration not stated)	36%	-12%	4%	-15%	nt	nt
CSc1ccc(C2C(C#N)=C(N)Oc3c2ccc(=O)c2c(C)oc(C)c32)cc1 (configuration not stated)	?	11µM*	?	50µM*	?	?

Bioassay records from PubChem BioAssay.
